# Source: PubChem
# 12-hLO inh: blocks human 12-lipoxygenase activity; Potency, µM (titrated, usually from 57.1 µM), actives largely listed as inhibitors; hit rate 0.12% among 150,000; P18054; purified 12-hLO, xylenol orange hydroperoxide absorbance; active means well fitted inhibition curve with a large enough effect; inconclusive means small, poorly fitted or top-dose-only effect; further: nearly all actives have a fitted effect of over 55% in size
# Target sequence (P18054 whole entry, looked up): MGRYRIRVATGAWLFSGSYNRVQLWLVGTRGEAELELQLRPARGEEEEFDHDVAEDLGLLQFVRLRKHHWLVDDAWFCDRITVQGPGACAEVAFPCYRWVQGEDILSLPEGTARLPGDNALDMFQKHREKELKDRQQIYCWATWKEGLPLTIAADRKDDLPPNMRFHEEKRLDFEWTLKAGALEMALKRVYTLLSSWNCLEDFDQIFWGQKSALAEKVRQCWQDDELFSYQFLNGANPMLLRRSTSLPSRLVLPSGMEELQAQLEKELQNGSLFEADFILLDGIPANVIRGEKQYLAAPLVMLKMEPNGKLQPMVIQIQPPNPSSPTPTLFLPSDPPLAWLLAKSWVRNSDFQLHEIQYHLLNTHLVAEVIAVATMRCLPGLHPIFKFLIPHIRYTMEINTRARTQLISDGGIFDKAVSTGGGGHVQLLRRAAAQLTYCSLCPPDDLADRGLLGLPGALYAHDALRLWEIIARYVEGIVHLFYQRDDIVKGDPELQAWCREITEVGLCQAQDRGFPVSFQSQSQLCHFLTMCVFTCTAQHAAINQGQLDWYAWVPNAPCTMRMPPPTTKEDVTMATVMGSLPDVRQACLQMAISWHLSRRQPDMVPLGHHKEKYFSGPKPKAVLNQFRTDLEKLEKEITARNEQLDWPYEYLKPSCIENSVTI
#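 Purified human 12hLO (150 nM final) was preincubated with compounds for 15 min at room temperature in 25 mM Hepes pH 7.0, 0.01% Triton X-100, then reacted with 40 uM arachidonic acid for 30 min. Hydroperoxide was detected with ferrous iron/xylenol orange.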
# Lamin A splicing: changes lamin A minigene splicing in HeLa cells; HeLa LMNA splicing GFP/RFP minigene ratio, 48 h; Potency, µM (top dose mostly 46.1 µM), hits mostly inhibitors; hit rate 0.01% among 200,000; active means well fitted inhibition curve with a large enough effect in the signal ratio, with a control signal flat, not every such curve was filed as active; inconclusive means small, poorly fitted or top-dose-only effect, or effect the other way, or a change in a side signal; the % refers to the signal ratio
#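 S3 HeLa stable clones carrying a lamin A-EGFP splicing minigene plus DsRed2 were seeded at 600 cells/well in Opti-MEM with 2% FBS, pin-dosed and incubated 48 h at 37°C. Acumen cytometry (488 nm) gave the GFP/RFP total-intensity ratio.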
# PNC assembly inh: inhibitors of perinucleolar compartment assembly; PC3M PTB-GFP, PNC prevalence imaging, 16 h; active compounds read low; activity change (PNC), negative = inhibition, % at 10 µM; hit rate 3.1% among 140,000; AID 2417;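 active means readout at or below -70, meaning at least 70% loss of cells showing the perinucleolar compartment, a nuclear body marking cancer cells; inconclusive means readout between -30 and a set limit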
#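 Compounds are pinned in duplicate onto adhered PC3M cells stably expressing GFP-tagged PTB and incubated 16 h at 37 C. Cells are then fixed, nuclei stained with Hoechst, and PNC-positive cells counted.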
# HPGD inh: blocks human HPGD enzyme activity. purified HPGD, NADH fluorescence kinetic, PGE2 substrate. Potency, µM, hits mostly inhibitors. hit rate 4.3% among 150,000
#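 20 nM HPGD preincubated 15 min at room temperature with compound in 50 mM Tris-HCl pH 8, 0.01% Tween 20. Started with 1 mM NAD+ and 30 uM prostaglandin E2; NADH fluorescence (360/450 nm) read 5 times over 30-s intervals, last minus first.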
# ALDH1A1 block: inhibitors of human aldehyde dehydrogenase 1A1 | P00352 | Purified ALDH1A1, NADH fluorescence, propionaldehyde substrate | Potency, µM (titrated, usually from 75.3 µM), usual class: inhibitors | hit rate 7.3% among 220,000 | AID 1030
# Numbers stand for hits; - = inactive; ? = inconclusive; . = no result shown; [ ] = another dose, or the depositor's remark. The list is not random: actives were taken first. Their share in the collection is about 10%. Unless noted, the call rests on the fitted dose curve; in most records, active means well fitted inhibition curve with a large enough effect (not every such curve was filed as active); inconclusive means small, poorly fitted or top-dose-only effect, or another doubt; inactive means no such curve, though single readings can be large or run the other way.
SMILES,12-hLO inh,Lamin A splicing,PNC assembly inh,HPGD inh,ALDH1A1 block
COc1ccc(NC(=O)c2c(NC(=O)CCC(=O)O)sc(-c3ccccc3)c2C)cc1,.,-,.,.,8.9µM
CC#CCN1c2ccccc2[C@]23C[C@@H](C(=O)OC)N(C(=O)c4cccs4)C2=NC(C(=O)OC)=C(C(=O)OC)[C@H]13,-[11.4 µM],-[9.22 µM],.,-,-[13.5 µM]
CN(C)c1ccc(C(CNS(=O)(=O)c2ccc(Br)cc2)N2CCOCC2)cc1 (stereo unspecified),.,-,.,.,.
Clc1ccccc1-c1nn2c(COc3ccccc3)nnc2s1,-,?,-,28µM,20µM
CC(=O)N[C@@H](Cc1c[nH]c2ccccc12)C(=O)O,-,.,.,-,-
COC(=O)C1CCN(Cc2ccc(C)cc2)CC1,-,-,-,-,-
CCC1CCCCN1C(=O)CSc1nnc(-c2c[nH]c3ccccc23)o1 (stereo unspecified),-,-,-,-,12.6µM
CC(C)(C)n1nc2c(c1NC(=O)c1ccc(Br)cc1)CS(=O)C2 (stereo unspecified),-,-,-,-,-
NC(=O)c1cc(Cc2ccccc2)sc1NC(=O)c1ccco1,-,?,?,28.2µM,17.8µM
CC1(C)CC(=O)C(C2(O)C(=O)N(Cc3ccccc3)c3ccccc32)CO1 (stereo unspecified),-,-,-,-,0.032µM
COC(=O)c1ccc(NC(=O)CN2CCN(c3ccc(Cl)cc3)CC2)cc1,-,-,-,-,22µM
O=C(CCN1C(=O)c2ccccc2S1(=O)=O)Nc1ccc2c(c1)OCCO2,-,-,-,-,6.31µM
O=C(Nc1ccc(NC(=O)C2CC2)cn1)c1ccccc1Cl,-,?,-112,-,-
NC(=O)C1(NC(=O)[C@@H]2CC3(CC(c4cccc(NC(=O)[C@@H]5CCC(=O)N5)c4)=NO3)CN2C(=O)c2cnccn2)CC1 (stereo partly specified),-,-,-,-,22µM
CCc1ccccc1NC(=O)c1nnn(CC(=O)Nc2ccccc2C)c1N,-,-,-102.2,-,-
CC(=O)Nc1sc2c(c1C#N)CCCC2,-,-,-,-,-
Cc1ccc(NC(=O)c2c(C)nn(-c3ccccc3)c2Cl)cc1,-,?,-,14µM,-
CCc1ccc(NC(=O)CSc2nnc(Cc3cccn3C)n2-c2ccc(OC)cc2)cc1,-,-,-,-,?
CN(Cc1ccco1)C(=O)C(Cc1ccccc1)NS(=O)(=O)c1ccc2c(c1)CCC(=O)N2 (stereo unspecified),-,-,-81,-,25µM
O=C(c1ccco1)N1CCC[C@@]2(CCN(Cc3ccccc3)C2)C1,-,.,.,-,-
CC(=O)c1cccc(NC(=O)NC2CC3CCCC(C2)N3CC(C)C)c1 (stereo unspecified),-,-,-100,-,-
O=C1COc2ccc(C(=O)CCl)cc2N1,.,.,.,.,0.11µM
O/N=C\c1ccc(-c2ccccc2)o1,-,-,?,14.1µM,-
NS(=O)(=O)c1ccc(NC(=O)Nc2ccc(C(F)(F)F)cc2)cc1,.,.,.,.,-
Cc1ccc(OCCCN2C(=O)C(=O)c3cccc(C)c32)cc1,-,-,-,18µM,0.071µM
SMILES,12-hLO inh,Lamin A splicing,PNC assembly inh,HPGD inh,ALDH1A1 block
CCOCCCNC(=O)C(c1ccc(OC)cc1)N(Cc1ccc2c(c1)OCO2)C(=O)c1ccccc1O (stereo unspecified),.,.,.,.,2µM
CC(NC(=O)c1sc2ncccc2c1-n1cccc1)c1ccccc1 (stereo unspecified),.,-,.,.,.
CCOC(=O)c1c(S(=O)(=O)N2CCCC(C(=O)N3CCN(c4cc(C)ccc4C)CC3)C2)c(C)n(C)c1C (stereo unspecified),.,-,.,.,.
O=C(NNS(=O)(=O)c1ccccc1Cl)c1nn(-c2ccc(F)cc2)ccc1=O,.,.,.,.,-
CCCN1C(=O)C2(C(C(=O)c3ccc(C)o3)=C(O)C(=O)N2CCCN2CCOCC2)c2ccccc21 (stereo unspecified),-,-,?,-,10µM
O=C(NC1CC(=O)N(c2ccc3c(c2)OCCO3)C1)c1c(F)cccc1Cl (stereo unspecified),.,-,.,.,.
Cc1cc(C)c2cc3c(N)c(C(=O)N4CCc5ccccc5C4)sc3nc2c1,-,-,?,7.08µM,-
Cn1c(-c2ccc(-c3ccccc3)cc2)c[nH]c1=S,?,-,-,.,-
CCOC(=O)c1c(NC(=O)CCN2CCOCC2)sc2c1CC(C)(C)OC2,-,-,?,-,22.4µM
O=C(CSc1ncnc2c1oc1ccccc12)Nc1ccccc1C(F)(F)F,-,-,-,?,-
CC12CN3CC(C)(CN(C1)C31C(=O)N(Cc3ccccc3)c3ccccc31)C2=O (stereo unspecified),-,-,?,-,7.9µM
Cc1cc(O)c(/C=N/Nc2ccccc2)c(=O)o1,?,-,-,-,7.94µM
Cc1nc2cnc(N3CCNCC3)nc2n(-c2ccccc2)c1=O,-,.,.,?,?
O=C(CSc1nc(=O)n(Cc2ccccn2)c2c1CCC2)Nc1cccc(Cl)c1,.,-,.,.,.
Cc1noc(C)c1C(=O)N1CCC2(CCN(Cc3cc(C(F)(F)F)cc(C(F)(F)F)c3)CC2)CC1,-,.,.,-,-
COC(=O)c1ccccc1NC(=O)NCC1CCCO1 (stereo unspecified),-,-,-122,?,?
CC1CCC(C(C)C)C(OC(=O)COC(=O)c2ccc(=O)[nH]c2)C1 (stereo unspecified),-,?,?,-,-
COC(=O)c1ccc(NC(=O)CN2CCN(S(=O)(=O)c3cc(Cl)ccc3OC)CC2)cc1,-,-,-,-,2µM
O=C(COC(=O)c1ccccc1C(=O)c1ccccc1)NCc1ccc(F)cc1,.,.,.,.,-
O=C1CN(C(=O)CSc2nc3cc(Cl)ccc3c(=O)n2Cc2ccccc2)c2ccccc2N1,-,-,-,-,7.9µM
CCOC(=O)c1cc(-c2ccc(F)cc2)n(CCC(=O)NC2CCC(C)CC2)c1C (stereo unspecified),.,-,.,.,.
CC1(OC(=O)C2CCCC2)C(=O)C=C2C=C(c3ccsc3)N(c3ccc(CO)cc3)C=C2C1=O (stereo unspecified),-[11.4 µM],-[9.22 µM],.,-,-[13.5 µM]
COC(=O)c1cc(Cl)c(NC(=O)/C=C/c2ccc(Cl)cc2Cl)cc1OC,-,-,-,?,?
CCOC(=O)c1sc2cccc(F)c2c1S(=O)(=O)N1CCN(c2cccc(Cl)c2)CC1,.,-,.,.,.
N#Cc1c(NC(=O)C2C3C=CC(C3)C2C(=O)O)sc2c1CCCCC2 (stereo unspecified),.,.,.,.,12.6µM
SMILES,12-hLO inh,Lamin A splicing,PNC assembly inh,HPGD inh,ALDH1A1 block
CCCN(CCC)CCNC(=O)Cn1ncc2c([nH]c3ccc(C)cc32)c1=O,.,-,.,.,.
O=C(O)c1c2c(nc3ccccc13)/C(=C/c1ccc(O)cc1)CCC2,.,-,.,.,-
O=C(CN1CCCN(S(=O)(=O)c2ccc(Br)s2)CC1)Nc1ccc(Cl)cc1,-,?,-,-,4.5µM
COC(=O)c1ccc(NC(=O)CSc2nnc(-c3ccncc3)n2N)cc1,-,-,-,-,25µM
Cc1cc(C)cc(NC(=O)CCn2cnc3ccccc3c2=O)c1,.,-,.,.,.
O=C(CSc1nnc(-c2cc3ccccc3cc2O)n1Cc1ccco1)N1CCc2ccccc2C1,-,?,-,-,35µM
C=C[C@]1(C)Cc2occ(C)c2C[C@H]1C(=C)C(=O)O,.,.,.,-,11.2µM
O=C(CSc1ncnc2c1oc1ccccc12)N1CCc2ccccc2C1,-,-,-,4µM,-
NC(=O)SCC(=O)Nc1ccc(Cl)cc1,-,-,-,4.47µM,?
O=C(O)/C(=C\c1ccc(Cl)cc1)c1ccc(F)cc1,.,-,.,.,-
